Assay outcomes (PubChem)
Hits are enriched below; roughly 12% of the tested compounds scored in any of these assays.
SARS PLpro yeast = blocks SARS-CoV papain-like protease in a yeast assay; 0.19% of 330,000 active; S. cerevisiae expressing SARS-CoV PLpro, growth rescue; Potency, µM (series often up to 32.9 µM), for inactives: top-dose activity, positive = growth rescue, hits mostly activators; calls by dose curve; note: 0% is about no effect; nearly all actives have a fitted effect of over 55% in size
Sm TGR inh = S. mansoni TGR enzyme inhibition. purified TGR, DTNB reduction, TNB absorbance 405 nm. Q962Y6. Potency, µM (titrated, usually from 114 µM), inactives show at the highest dose activity change, negative = inhibition, hits mostly inhibitors. 3% of 360,000 active; note: % is set by controls: 0 for no effect and ±100 for the full control effect; nearly all actives have a fitted effect of over 60% in size
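TGR 20 nM + NADPH 100 uM (dispensed conc.), cpd preinc 15 min RT; start with NADPH (500 uM addition) then DTNB (15 mM addition). Kinetic TNB absorbance, 405 nm filter. Four-parameter Hill fit across titration.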
Pf growth 96h = P. falciparum growth inhibition at 96 hour, primary screen for plastid delayed-death inhibitors; Potency, µM (series often up to 28.7 µM), for the others: at the top dose activity change, negative = inhibition, usual class: inhibitors; P. falciparum luciferase reporter growth, 96 h; 6.9% of 320,000 active; AID 504834; note: % is set by controls: 0 for no effect and ±100 for the full control effect
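Two parasite generations (96 h, 37 C, 5% CO2) of compound exposure in infected erythrocytes (0.05% parasitemia, 2% hematocrit). Luciferase-reporter P. falciparum; decreased luminescence indicates inhibited growth, aimed at apicoplast-acting delayed death.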
Pf growth 48h = P. falciparum growth inhibition at 48 hours (one generation); Potency, µM (series often up to 28.7 µM), without a hit: top-dose activity change, negative = inhibition, usual class: inhibitors; P. falciparum luciferase growth in erythrocytes, 48 h; 5.9% of 310,000 active; note: % is set by controls: 0 for no effect and ±100 for the full control effect
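Luciferase-expressing parasites in RBCs, 2% Hct / 0.1% parasitemia final; RPMI 1640 + 0.5% Albumax; 37 C, 5% CO2, one generation; luminescence read-out, lower signal = inhibition.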
An asterisk follows results filed as active; ? = inconclusive; . = no result shown; ! = not confirmed by another sample; [ ] = dose if it differs, or a comment. Unless noted, calls come from the whole dose curve; as a rule, active = well fitted curve in the direction sought with a large enough effect; inconclusive = small, poorly fitted or top-dose-only effect, or another doubt; inactive = no such curve, though single readings can be large; an effect the other way counts as inactive or inconclusive. Potency is the fitted concentration of half-maximal effect.

SMILES | SARS PLpro yeast | Sm TGR inh | Pf growth 96h | Pf growth 48h
Cn1c(NCc2ccccc2)nc2c1c(=O)n(Cc1ccccc1)c(=O)n2C | -5% | 7% | 3.7µM* | 7.4µM*
CN(C)c1ccc(N2C(=O)CC(Sc3ccccc3C(=O)O)C2=O)cc1 (stereo not drawn) | -92% | 28µM* | 41% | 10%
O=C(NCC1CCCO1)c1ccc(Br)c(S(=O)(=O)N2CCOCC2)c1 (stereo not drawn) | -5% | 5% | 1.3µM* | ?
O=C(Cn1c(=O)n(-c2ccc(F)cc2)c(=O)c2sc3ccccc3c21)N1CCCC1 | . | 3% | . | .
CCOc1cc(/C=C2\SC(=S)N(N3CCOCC3)C2=O)ccc1O | 0% | -28% | 21% | -1%
CC(C)c1ccc2[nH]c(O)c(N=NC(=O)c3ccc(CSc4nncn4C)cc3)c2c1 | 3% | -1% | 5.2µM* | -17%
CCC(C)(C)C(=O)O[C@@H]1C[C@H](C)C=C2C=C[C@H](C)[C@@H](CC[C@H]3C[C@@H](O)CC(=O)O3)[C@H]21 | . | . | -25%[12.8 µM] | -6%[12.8 µM]
COc1ccc(C(C)=O)cc1CSc1nnc(Nc2ccc(C)cc2C)s1 | -38% | -25% | ? | ?
COc1ccc(C(O)(C(C)C)C(CN2CCOCC2)c2ccccc2)cc1 (stereo not drawn) | -1% | 4% | 0% | ?
CC(C)(C)NC(=O)[C@H]1CN(Cc2cccnc2)CCN1C[C@@H](O)C[C@@H](Cc1ccccc1)C(=O)N[C@H]1c2ccccc2C[C@H]1O | . | . | -17% | 11µM*
CCN(CC)S(=O)(=O)c1ccc(C(=O)Nc2ccc(OCC(=O)N3CCOCC3)cc2)cc1 | -3% | 2% | 0.37µM* | ?
Cc1ccc(NC(=O)C2CCCNC2=O)nc1 (stereo not drawn) | 1% | -15% | 2% | 16%
NNC(=O)c1nc[nH]c1C(=O)Nc1ccccc1 | 5% | 3% | 10µM* | 25%
CC1CCN(C(=O)C2CCN(C(=O)c3ccc(C(C)(C)C)cc3)CC2)CC1 | 0% | -5% | -18% | -14%
COc1ccc(CNCCc2c(C)[nH]c3ccc(OC(F)(F)F)cc23)c(OC)c1 | 1% | -15% | ? | 5.2µM*
Cc1cc(C)c(C)c(S(=O)(=O)NCC(=O)Nc2ccc(F)cc2)c1C | 4% | 1% | -23% | -14%
O=C1CCC(=O)N1c1ccccc1-c1ccccc1 | 3% | -25% | -17% | -1%
O=C(COC(=O)c1cc(-c2ccco2)nc2ccccc12)NCc1ccccc1 | -2% | ? | 18% | .
CCN(CC)C(=O)COC(=O)c1cc(-c2ccc(OC)cc2)nc2ccccc12 | -6% | -7% | . | -3%
COc1ccc2nc(SCC(=O)N3CCN(c4ccc(F)cc4)CC3)c(C#N)cc2c1 | 4% | -34% | 15µM* | ?
CCCCOc1nnc(-c2ccc(OCC)cc2)c2ccccc12 | . | 11% | . | .
Cc1c(C(=O)N/N=C/c2cccs2)nnn1-c1nonc1N | 4% | -1% | -5% | 22%
COc1cc(OC)cc(C(=O)Nc2ccc3nc(N4CCC(C)CC4)cc(C)c3c2)c1 | . | 10% | . | .
CSCCC(NC(=O)c1ccccc1)C(=O)NCCc1ccc2c(c1)OCCO2 (stereo not drawn) | 2% | -2% | -30% | ?
CCN(CC)/C(Sc1ccccc1)=C(/C(Cl)=C(Cl)Cl)[N+](=O)[O-] | -2% | 56µM* | ? | 11%
SMILES | SARS PLpro yeast | Sm TGR inh | Pf growth 96h | Pf growth 48h
C[C@H]1CCCC(=O)CCCCCc2cc(O)cc(O)c2C(=O)O1 | -4% | 2% | 9.3µM* | 4.1µM*
CC(=O)Nc1ccc(CN2CCC(CO)(CCOc3ccccc3)CC2)cc1 | -1% | 6% | ? | 24%
COc1cc(S(=O)(=O)N2CCC(O)(c3cccc(C(F)(F)F)c3)CC2)ccc1-n1cnnn1 | 0% | 0% | ? | 10µM*
CCC1CN(S(=O)(=O)c2ccc3c(c2)NC(=O)CC(=O)N3)c2cc(Cl)ccc2O1 (stereo not drawn) | 3% | 3% | ? | 2.1µM*
COc1cccc(CC(=O)Nc2nc(-c3ccc(F)c(F)c3)cs2)c1 | -6% | 2% | 1% | 6%
Cc1ccc(C(=O)N2CCN(c3cccc(Cl)c3)CC2)cc1-n1c(C)nc2cccnc21 | . | 6% | . | .
CC(C)c1ccc(NC(=O)Cn2c(=O)n(CC3CCC(C(=O)NCCc4ccccc4)CC3)c(=O)c3ccccc32)cc1 (stereo not drawn) | . | 1% | . | .
CC1CCCC(C)N1CCCNC(=O)c1ccc2c(c1)NC(=O)c1ccccc1S2 (stereo not drawn) | -2% | 0% | ? | 4.1µM*
COc1ccc(NC(=O)c2ccc3c(=O)n(CC4CCCO4)c(=S)[nH]c3c2)c(OC)c1 (stereo not drawn) | -9% | -10% | 13% | -4%
CCCCN1CCc2nc(N3CCN(c4ncccn4)CC3)ncc2C1 | . | -2% | . | .
c1ccc2c(CN3CCSCC3)cccc2c1 | 7% | -11% | ? | 12%
CC(C)(C)NC[C@H](O)COc1nsnc1N1CCOCC1 | 0% | 11% | 0.67µM*! | 2.4µM*!
CCN1CCN(c2ccc(NC(=O)c3cc(S(=O)(=O)N4CCCC4)ccc3Cl)cc2)CC1 | -3% | 1% | ? | ?
O=C1c2ccccc2NC(c2ccccc2Br)N1CCCN1CCOCC1 (stereo not drawn) | 4% | -6% | 10µM* | ?
c1ccc(Cn2c(CNc3nc4ccccc4n3CCN3CCCCC3)nc3ccccc32)cc1 | 3% | -19% | -20% | 4.7µM*
COc1ccc2c(c1)c(=O)c(C(=O)c1ccc(C)cc1)cn2Cc1ccccc1F | . | -2% | . | .
Cc1ccc(C(O)(C(=O)NN(C(=O)c2ccccc2)c2ccccc2)c2ccc(C)cc2)cc1 | 3% | -3% | 0% | 5%
CCOC(=O)c1c(S(=O)(=O)NCCc2ccco2)c(C)n(C)c1C | -2% | -16% | 8% | 18%
CCCn1c(N)c(N(C)C)c(=O)n(CC(=O)Nc2ccc(OC(F)(F)F)cc2)c1=O | 2% | 8% | 10µM* | -2%
Cc1sc2nc(CN3CCOCC3)nc(Oc3ccc(NC(=O)c4ccco4)cc3)c2c1C | -6% | 28µM* | 2%[5.75 µM] | ?
CCOC(=O)C1=C(C)N=c2s/c(=C\c3ccc(OCC(=O)O)cc3)c(=O)n2C1c1ccccc1 (stereo not drawn) | 5% | -2% | 10µM* | 7.4µM*
CCCCN(C(=O)c1cc2c(s1)CCC2)c1c(N)n(CCC)c(=O)[nH]c1=O | -3% | -16% | 25% | 4%
Cc1sc2ncnc(N3CCC(C(=O)N(C)CC(=O)Nc4ccc(Cl)c(C(F)(F)F)c4)CC3)c2c1C | 1% | 2% | ? | 9.3µM*
CC1CN(C(=O)c2cc(Br)c(Br)s2)CC(C)O1 (stereo not drawn) | 2% | -6% | ? | 13%
O=C(NC(Cc1ccccc1)C(=O)NCc1ccccn1)c1ccco1 (stereo not drawn) | -5% | ? | -4% | -2%
Cc1cc(C(F)(F)F)nc(CCNC(=O)C2CCC(=O)N(Cc3cccc(F)c3)C2)n1 (stereo not drawn) | 0% | -20% | 25% | -15%
CCN(CC)c1ccc(/C=N/NC(=O)c2nnn(-c3nonc3N)c2C(C)C)c(O)c1 | ? | -3% | 7.4µM* | 3.7µM*
